# From PubChem BioAssay (NCATS)
# Inconclusive results are not listed. A call without a number means that no potency is given here. Activity calls are given as the source filed them. The call rests on the fitted dose curve; in most records, active means well fitted cell-killing curve with a large enough effect; inconclusive means small, poorly fitted or top-dose-only effect, or effect the other way; inactive means no such curve, though single readings can be large or run the other way.
# Test: qHTS of pediatric cancer cell lines to identify multiple opportunities for drug repurposing: Confirmatory screen for OHS-50 cells (AID 1347128);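 further: compound exposure lasted 48 h at 37 degrees C; nearly all actives have a fitted effect of over 55% in size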
# Conditions: OHS-50 osteosarcoma cells viability; series mostly up to 45.9 µM
# Excerpt: Drug repurposing or repositioning has been offered as a strategy for drug development in oncology programs. This approach has special potential for childhood cancers and other rare or orphan diseases, where the expected return on new drug development has been a disincentive to pharmaceuticals.
# In this project we exploit the poly-pharmacology of drugs to discover new indications via phenotypic screening of a panel of 19 well-characterized cell lines derived from solid tumors seen in children and adolescents. The goal is to identify approved drugs with previously unrecognized anticancer properties that has the potential to reveal new mechanisms and biological processes involved in carcinogenesis or drug resistance. We employed a titration-based paradigm (quantitative high-throughput screening or qHTS), where all compounds were tested at multiple concentrations for their effect on cell viability. Concentration-response curves (CRCs) were derived directly from the primary screen, and both potency and efficacy values were used to identify compounds with robust bioactivity profiles. We screened the NIH Chemical Genomics Center (NCGC) Pharmaceutical Collection (NPC) and Mechanism Interrogation Plate (MIPE) small molecule collections of approved and investigational compounds against these cell lines; and measured metabolically active cells after 48 hours of compound treatment as a proxy for cell viability.
# Assay Submitter: Nathalia J. Martinez, National Center for Advancing Translational Sciences, National Institutes of Health, Rockville, MD, USA; email: natalia.martinez@nih.gov
# [1] Shen, M et al. Quantitative high-throughput phenotypic screening of pediatric cancer cell lines identifies multiple opportunities for drug repurposing. Oncotarget 2017 Dec 19;9(4):4758-4772. PMID 29435139.
# The cells were obtained from University of North Carolina (UNC), Pediatric Preclinical Testing Program (PPT), and Coriell Institute (CI).
# qHTS cell viability assay:
# Cells were assayed in growth media at a density of 500-1,000 cells/well. Five microliters of cells were dispensed into 1,536-well, white, solid-bottom, TC-treated plates (Greiner Bio One) using a multidrop dispenser and incubated at 37 degrees C, 5% CO2, under a humidified atmosphere for 5 hours. Twenty-three nanoliters of compounds and controls (neutral control DMSO or positive control bortezomib at final concentration of 2.3 µM) were subsequently transferred by Kalypsys pintool. For primary screens, the MIPE collection was tested at 11-point dilutions (final concentrations range from 0.78 nM to 46 µM) and the NPC collection at 8-point dilutions (final concentrations range from 0.59 nM to 46 µM). Compounds tested in follow-up screens were assayed at 11-point dilutions. Cells were incubated for 48 hours, followed by addition of 3 µL of CellTiter-Glo (Promega). After a 15 min incubation at room temperature, samples were analyzed for luminescence intensity using a ViewLux High-throughput CCD imager equipped with clear filters.
# Potency means the concentration at half of the fitted maximal effect.
row,Compound,Potency
1,CC[n+]1c(-c2ccccc2)c2cc(N)ccc2c2ccc(N)cc21,1.17 µM (active)
2,CN1[C@@H]2CC[C@H]1CC(OC(=O)c1cc(Cl)cc(Cl)c1)C2 (stereo partly specified),inactive
3,CCc1ccc(C2CCNCC2)cc1,inactive
4,CC1Sc2c(C(=O)O)c(=O)c3cc(F)c(N4CCNCC4)cc3n21 (stereo unspecified),inactive
5,CCCCCCCCC(=O)NCc1ccc(O)c(OC)c1,inactive
6,COC(=O)C1=CCCN(C)C1,inactive
7,CCCCCCCCCCCC[N+](C)(C)CCOc1ccccc1,20.8 µM (active)
8,C[C@@H]1C[C@@H]([C@H](O)CC2CC(=O)NC(=O)C2)C(=O)[C@@H](C)C1,0.928 µM (active)
9,Cc1ccc([N+](=O)[O-])[c]2c1[O][Hg]2,2.61 µM (active)
10,ClC1=C(Cl)C2(Cl)C(CBr)CC1(Cl)C2(Cl)Cl (stereo unspecified),inactive
11,COc1ccc2c(C(=O)c3ccc(Cl)cc3)c(C)n(CC(=O)O)c2c1,inactive
